The source of these data is PubChem BioAssay (NCI).

The panel holds about 83,000 compounds, 20% with a hit somewhere; the sample as a whole holds those more often.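 Treatment: one concentration, 48 hours, 96-well format. Scoring: percent growth, with anything below 10 considered active.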 A number with no mark means an inactive call. Active and inactive are the calls of the source.

Among the test systems are HT29 colon; SNB-75 CNS; SNB-19 CNS; U251 CNS; PC-3 prostate; SK-MEL-5 melanoma; UACC-62 melanoma; LOX IMVI melanoma; SK-MEL-28 melanoma.
What all share (test): NCI-60 one-dose screen, 48 h (100 = growth as untreated, 0 = no growth, -100 = all killed)
Settings in all cases: 10 µM unless noted

`COc1cc(C2CC(c3cccc(Nc4ccnc5cc(Cl)ccc45)c3)=NN2c2ccc(Cl)cc2)cc(OC)c1OC` (configuration not stated): the growth in the assay with HT29 colon was 76%; in the assay with SNB-75 CNS, 62.4%; in the assay on SNB-19 CNS, 85.9%; in the assay with U251 CNS, 75.2%; in the assay with PC-3 prostate, 51%; in the assay with SK-MEL-5 melanoma, 34.2%. Besides, the growth in the assay on UACC-62 melanoma was 9.05% (active); with LOX IMVI melanoma, 43.5%; in the assay on SK-MEL-28 melanoma, 51.4%.

`COc1ccc2c(c1)N(CCO)C1=C(C(=O)OC1)C2c1cccc(Br)c1` (configuration not stated): the growth with HT29 colon was -9.38% (active); in the assay on SNB-75 CNS, 29.2%; in the assay with SNB-19 CNS, 35.4%; in the assay on U251 CNS it was 14%; in the assay with PC-3 prostate, 26.2%; with SK-MEL-5 melanoma it was 2.15% (active). In addition, the growth in the assay on UACC-62 melanoma is 25%; with LOX IMVI melanoma, 22.2%; with SK-MEL-28 melanoma, 58.6%.

As to `O=C(O)C1[S][Sb]([CH](C(=O)O)[CH](C(=O)O)[Sb]2[S]C(C(=O)O)C(C(=O)O)[S]2)[S]C1C(=O)O` (configuration not stated), the growth with HT29 colon is 80.8%; with SNB-75 CNS, 83.8%; in the assay on SNB-19 CNS, 92.9%; in the assay with U251 CNS it was 73.1%; in the assay with PC-3 prostate it was 83.4%; in the assay on SK-MEL-5 melanoma, 3.78% (active). Besides, the growth in the assay with UACC-62 melanoma is 89.2%; in the assay with LOX IMVI melanoma, 8.37% (active); with SK-MEL-28 melanoma, 61.1%.
